Source: PubChem BioAssay (NCATS)
“And” between values parts separate entries of the source, which are not always exact repeats. Equal entries are not always repeated. Records with an inconclusive call do not appear. The source made the active and inactive calls. Calls come from the whole dose curve; as a rule, active = well fitted inhibition curve with a large enough effect; inconclusive = small, poorly fitted or top-dose-only effect; inactive = flat fitted curve, though single readings scatter.

Legend:
P94_40 = test: qHTS profiling for inhibitors of Plasmodium falciparum proliferation (AID 504749);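 note: 0% = DMSO vehicle and full inhibition = artemisinin control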; conditions: P. falciparum in erythrocytes, SYBR Green DNA, 72 h; series mostly up to 28.7 µM
Method in brief: (§1)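 P. falciparum-infected erythrocytes (0.3% parasitemia, 2.5% hematocrit) incubated with compound 72 h at 37 C, 5% CO2. Parasite DNA detected by SYBR Green after lysis, overnight at room temperature; normalised to 0.29 uM artemisinin and DMSO.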

PAD = test: as above; conditions: P. falciparum in erythrocytes, SYBR Green DNA, 72 h; series mostly up to 28.7 µM
Method in brief: as §1

PC15 = test: as above; conditions: P. falciparum in erythrocytes, SYBR Green DNA, 72 h; series mostly up to 28.7 µM
Method in brief: as §1

PC26 = test: as above; conditions: P. falciparum in erythrocytes, SYBR Green DNA, 72 h; series mostly up to 28.7 µM
Method in brief: as §1

PC49 = test: as above; conditions: P. falciparum in erythrocytes, SYBR Green DNA, 72 h; series mostly up to 28.7 µM
Method in brief: as §1

SC27B = test: as above; conditions: P. falciparum in erythrocytes, SYBR Green DNA, 72 h; series mostly up to 28.7 µM
Method in brief: as §1

TAB109 = test: as above; conditions: P. falciparum in erythrocytes, SYBR Green DNA, 72 h; series mostly up to 28.7 µM
Method in brief: as §1

TAB113 = test: as above; conditions: P. falciparum in erythrocytes, SYBR Green DNA, 72 h; series mostly up to 28.7 µM
Method in brief: as §1

TAB165 = test: as above; conditions: P. falciparum in erythrocytes, SYBR Green DNA, 72 h; series mostly up to 28.7 µM
Method in brief: as §1

W2 = test: as above; conditions: P. falciparum in erythrocytes, SYBR Green DNA, 72 h; series mostly up to 28.7 µM
Method in brief: as §1

CRL-7250 = normal cell line; test: Cytotoxic Profiling of Annotated Libraries Using Quantitative High-Throughput Screening (AID 1296008); conditions: Five cell lines viability, CellTiter-Glo ATP luminescence, 48-72 h; max response: hits give low values; for max response: % is set by controls: 0 for no effect and ±100 for the full control effect
Method in brief: (§2)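 Cells exposed to compounds for 48 or 72 hr at 37 degrees Celsius. Viability read as ATP-coupled luminescence with CellTiter-Glo after 10 min at room temperature.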

HEK293 = test: as above; conditions: Five cell lines viability, CellTiter-Glo ATP luminescence, 48-72 h; max response: hits give low values
Method in brief: as §2

HaCat [1] = test: as above; conditions: Five cell lines viability, CellTiter-Glo ATP luminescence, 48-72 h; max response: hits give low values
Method in brief: as §2

KB-3-1 = test: as above; conditions: Five cell lines viability, CellTiter-Glo ATP luminescence, 48-72 h; max response: hits give low values
Method in brief: as §2

NIH3T3 = test: as above; conditions: Five cell lines viability, CellTiter-Glo ATP luminescence, 48-72 h; max response: hits give low values
Method in brief: as §2

HACAT [2] = test: qHTS assay to identify novel small-molecules to repurpose for Merkel cell carcinoma treatment (AID 1296009); conditions: MCC and control cell lines, CellTiter-Glo viability, 72 h; at 44.8 µM (top of the series) unless noted
Method in brief: (§3)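 Cells were treated for 72 hr at 37 degree celsius with compounds in 8- or 11-point dose response. Viability was read by CellTiter-Glo luminescence, normalized to no-cell (cytotoxicity) and DMSO controls.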

MCC-13 = test: as above; conditions: MCC and control cell lines, CellTiter-Glo viability, 72 h; series mostly up to 46 µM
Method in brief: as §3

MCC-26 = test: as above; conditions: MCC and control cell lines, CellTiter-Glo viability, 72 h; series mostly up to 46 µM
Method in brief: as §3

MKL-1 = test: as above; conditions: MCC and control cell lines, CellTiter-Glo viability, 72 h; series mostly up to 46 µM
Method in brief: as §3

HEK293T = test: as above; conditions: MCC and control cell lines, CellTiter-Glo viability, 72 h; at 44.8 µM (top of the series) unless noted
Method in brief: as §3
Note: nearly all actives have a fitted effect of over 60% in size.

COc1ccc(C2C(=O)c3ccccc3C2=O)cc1
inactive: Potency (P94_40) | Potency (PAD) | Potency (PC15) | Potency (PC26) | Potency (PC49) | Potency (SC27B) | Potency (TAB109) | Potency (TAB113) | Potency (TAB165) | Potency (W2) | max response (CRL-7250) -6.18% | max response (HEK293) -6.61% | outcome (HaCat [1]) | max response (KB-3-1) 1.39% | outcome (NIH3T3) | outcome (HACAT [2]) | Potency (MCC-13) | Potency (MCC-26) | Potency (MKL-1)

CCCCS(=O)(=O)N[C@@H](Cc1ccc(OCCCCC2CCNCC2)cc1)C(=O)O
inactive: max response (CRL-7250) -2.86% and 2.79% | max response (HEK293) -5.53% and -1.56% | max response (HaCat [1]) -0.76% | outcome (HaCat [1]) | max response (KB-3-1) -7.62% | outcome (KB-3-1) | max response (NIH3T3) -1.76% | outcome (NIH3T3) | outcome (HACAT [2]) | Potency (MCC-13) | Potency (MCC-26) | Potency (MKL-1)

COC(=O)[C@@H]1CC2=CC(=O)CC[C@]2(C)[C@@]23O[C@@H]2C[C@@]2(C)[C@@H](CC[C@@]24CCC(=O)O4)[C@H]13
inactive: Potency (P94_40) | Potency (PAD) | Potency (PC15) | Potency (PC26) | Potency (PC49) | Potency (SC27B) | Potency (TAB109) | Potency (TAB113) | Potency (TAB165) | Potency (W2) | max response (CRL-7250) -2.8% | max response (HEK293) 3.69% | outcome (HaCat [1]) | max response (KB-3-1) -7.46% | outcome (NIH3T3) | outcome (HACAT [2]) | Potency (MCC-13) | Potency (MCC-26) | Potency (MKL-1)

Cc1cc(O)c(C(C)C)cc1Cl
inactive: Potency (P94_40) | Potency (PAD) | Potency (PC15) | Potency (PC26) | Potency (PC49) | Potency (SC27B) | Potency (TAB109) | Potency (TAB113) | max response (CRL-7250) -3.05% | outcome (HEK293) | outcome (HaCat [1]) | max response (KB-3-1) 1.71% | max response (NIH3T3) 2.6% | outcome (HACAT [2]) | outcome (HEK293T) | Potency (MCC-13) | Potency (MCC-26) | Potency (MKL-1)

Cc1ncc(CSSCc2cnc(C)c(O)c2CO)c(CO)c1O
inactive: Potency (P94_40) | Potency (PAD) | Potency (PC15) | Potency (PC26) | Potency (PC49) | Potency (SC27B) | Potency (TAB109) | Potency (TAB113) | Potency (TAB165) | Potency (W2) | max response (CRL-7250) -3.39% | outcome (HEK293) | outcome (HaCat [1]) | max response (KB-3-1) -0.0269% | max response (NIH3T3) 4.82% | outcome (HACAT [2]) | outcome (HEK293T) | Potency (MCC-13) | Potency (MCC-26) | Potency (MKL-1)

O=C(O)CNC(=O)c1ccccc1
inactive: Potency (P94_40) | Potency (PAD) | Potency (PC15) | Potency (PC26) | Potency (PC49) | Potency (SC27B) | Potency (TAB109) | Potency (TAB113) | Potency (TAB165) | Potency (W2) | max response (CRL-7250) 2.85% | max response (HEK293) -10.7% | outcome (HaCat [1]) | max response (KB-3-1) -0.856% | outcome (NIH3T3) | outcome (HACAT [2]) | Potency (MCC-13) | Potency (MCC-26) | Potency (MKL-1)

O=c1[nH]c(=O)n([C@H]2CCCO2)cc1F
inactive: max response (CRL-7250) 4.85% and -6.48% | max response (HEK293) 1.04% | outcome (HEK293) | outcome (HaCat [1]) | max response (KB-3-1) 8.54% | max response (NIH3T3) -5.35% | outcome (HACAT [2]) | outcome (HEK293T) | Potency (MCC-13) | Potency (MCC-26) | Potency (MKL-1)

COc1c2occc2c(OC)c2c(=O)cc(C)oc12
inactive: Potency (P94_40) | Potency (PAD) | Potency (PC15) | Potency (PC26) | Potency (PC49) | Potency (SC27B) | Potency (TAB109) | Potency (TAB113) | Potency (TAB165) | Potency (W2) | outcome (CRL-7250) | max response (HEK293) -0.27% | outcome (HaCat [1]) | max response (KB-3-1) 9.91% | max response (NIH3T3) -9.5% | outcome (HACAT [2]) | Potency (MCC-13) | Potency (MCC-26) | Potency (MKL-1)

CC(C)(C)NC(=O)[C@@H]1CN(Cc2cccnc2)CCN1C[C@@H](O)C[C@@H](Cc1ccccc1)C(=O)N[C@H]1c2ccccc2C[C@H]1O
inactive: max response (CRL-7250) -1.33% and -2.61% | max response (HEK293) 3.56% | outcome (HEK293) | max response (HaCat [1]) -2.17% | outcome (HaCat [1]) | max response (KB-3-1) 9.13% | max response (NIH3T3) 1.79% and -2.96% | outcome (HACAT [2]) | outcome (HEK293T) | Potency (MCC-13) | Potency (MCC-26) | Potency (MKL-1)

Cc1cc2c(cc1CC(=O)c1sccc1S(=O)(=O)Nc1onc(C)c1Cl)OCO2
inactive: max response (CRL-7250) -5.35% and 2.32% | outcome (HEK293) | max response (HaCat [1]) -2.94% | outcome (HaCat [1]) | max response (KB-3-1) 9.67% | max response (NIH3T3) 0.409% and 4.42% | outcome (HACAT [2]) | outcome (HEK293T) | Potency (MCC-13) | Potency (MKL-1)

C[C@H](CCC(=O)O)[C@H]1CC[C@H]2[C@@H]3C(=O)C[C@@H]4CC(=O)CC[C@]4(C)[C@H]3CC(=O)[C@]12C
inactive: max response (CRL-7250) -5.31% | outcome (HEK293) | outcome (HaCat [1]) | max response (KB-3-1) -9.72% | max response (NIH3T3) -5.45% | outcome (HACAT [2]) | outcome (HEK293T) | Potency (MCC-13) | Potency (MCC-26) | Potency (MKL-1)

OC[C@H]1O[C@H](O[C@]2(CCl)O[C@H](CCl)[C@@H](O)[C@@H]2O)[C@H](O)[C@@H](O)[C@H]1Cl
inactive: outcome (CRL-7250) | max response (HEK293) -9.55% | outcome (HEK293) | max response (HaCat [1]) -7.79% and -6.26% | outcome (KB-3-1) | max response (NIH3T3) -17.4% | outcome (NIH3T3) | outcome (HEK293T) | Potency (MCC-13) | Potency (MKL-1)
